Laboratory results published in the supplement of paper PMC3334620.
In all, about 33,000 sequences were measured (“E-score (-0.5 to 0.5)”: median about -0.011, highest 2% from about 0.28 on). The sample as a whole holds a higher share of the highest values than the screen did.

target: T1, Gcr1 (UniProt P07261); experiment: PBM E-score (8-mer binding enrichment) (E-score (-0.5 to 0.5)); higher = stronger / more preferred TF binding; conditions: protein concentration: 100 nM; construct: GST-full length
T1 sequence: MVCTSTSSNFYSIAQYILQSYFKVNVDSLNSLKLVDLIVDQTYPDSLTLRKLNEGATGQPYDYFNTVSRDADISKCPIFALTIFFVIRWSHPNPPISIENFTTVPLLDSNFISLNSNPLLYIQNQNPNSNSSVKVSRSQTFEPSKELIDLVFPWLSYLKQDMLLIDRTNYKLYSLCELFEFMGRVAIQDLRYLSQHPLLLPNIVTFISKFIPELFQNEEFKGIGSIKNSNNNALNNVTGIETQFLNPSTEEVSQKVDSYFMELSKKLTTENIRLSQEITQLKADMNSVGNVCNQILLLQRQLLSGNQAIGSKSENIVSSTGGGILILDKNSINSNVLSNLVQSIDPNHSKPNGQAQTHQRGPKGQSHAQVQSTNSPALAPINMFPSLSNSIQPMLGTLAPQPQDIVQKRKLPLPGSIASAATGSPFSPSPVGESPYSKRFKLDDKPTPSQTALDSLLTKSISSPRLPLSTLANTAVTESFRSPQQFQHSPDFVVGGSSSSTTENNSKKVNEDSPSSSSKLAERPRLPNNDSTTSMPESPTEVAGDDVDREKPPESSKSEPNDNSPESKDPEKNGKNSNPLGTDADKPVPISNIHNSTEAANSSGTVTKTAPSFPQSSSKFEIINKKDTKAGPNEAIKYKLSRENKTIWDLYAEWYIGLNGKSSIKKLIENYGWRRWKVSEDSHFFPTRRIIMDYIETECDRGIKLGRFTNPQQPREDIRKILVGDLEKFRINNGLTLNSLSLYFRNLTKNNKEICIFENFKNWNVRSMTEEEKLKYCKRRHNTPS
In short: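 GST-tagged yeast TFs (full-length or DNA-binding domain) were made by PURExpress in vitro transcription/translation and applied at about 100-200 nM to universal all-10-mer Agilent arrays. The arrays were made double-stranded by primer extension, on fresh or once-stripped slides. Bound protein was detected with fluorescent anti-GST, and scans were normalised with masliner. Each ungapped eight-base word, pooled with its reverse complement, received an E-score (modified Wilcoxon-Mann-Whitney statistic) from the Universal PBM Analysis Suite.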

Sequence	PBM E-score
ACGACGCG	0.0493
CAGGTATA	-0.0414
AAGAAATT	0.0237
CCCGAGAC	0.0132
CGAAGTAC	-0.022
AAACAGGC	-0.117
AGGCCTAA	-0.0235
AACTTCGT	0.173
ACACGAAG	0.238
CCGGTACG	-0.0393
AGGGCGTC	0.26
AGGCATCC	0.387
ACTTCCAA	0.303
CCGCATCA	0.103
ATCTATGA	-0.0683
AAGGCGCC	0.258
AAGTTCGA	0.0312
ACAAGCAT	0.15
GCCTTCAC	-0.0793
GCGCAGCC	0.292
ACTCTAAC	0.00366
AGGAGCCC	0.294
ACCCCGTA	-0.0035
GGAGTACC	-0.0959
CAACATTG	-0.0426
CAATTCCA	0.0815

Sequence	PBM E-score
ACGCAGCG	0.244
CCTGAGAC	-0.0674
AGACGCCC	0.259
ATTTTTCA	0.1
GAGTCCAC	0.257
GGGGAACC	0.161
GCGGGAGA	-0.277
CTCCACAA	0.0774
CTCAGAAA	-0.133
AAAATAGT	0.0219
ACCGCCAT	-0.181
ACGAAGAA	-0.0157
ACCGACGC	-0.0878
ATGGTTCC	0.0654
GCAGGCCC	-0.133
ATGGCTTG	-0.236
GAGGACGA	-0.0483
ACAGCGGT	-0.219
AATACAGG	0.343
ACTCGCCG	-0.00848
GCAGCCGC	0.282
GAGGCGCC	0.302
TGCACCAA	-0.133
CTGTTCCC	-0.0872
ATGTTGTC	-0.117
GGAGTCCC	0.286

Sequence	PBM E-score
CCGGATTC	0.313
AGTAGACT	-0.048
CAGTCCCA	0.0489
ACGCTTCA	-0.0408
GCGCAGAC	-0.167
AGAATCCC	0.321
CAAAGAAG	0.184
ATAAGAAA	0.171
ACGCAGAG	-0.141
ACACCCTA	-0.021
AATAGAGG	0.297
ATGATTCA	-0.105
CAGCTGTC	-0.0336
GGGCACCC	0.321
GCAGGTAA	0.0517
ATAAGCTA	-0.078
TGTAGACA	-0.0678
GAAGCGTC	0.268
ACGCCCGC	0.105
AGAGCCAC	0.13
CCGGTTGA	0.0186
AGATGAGC	-0.102
CATGCCGA	0.041
ACTTTAAA	0.0642
CGGCATAC	-0.113
AGCGTCAC	-0.078

Sequence	PBM E-score
CCGGAAGA	0.043
CTACTATC	0.146
ACATTTGC	-0.0633
AATTTTTG	0.1
CCTGTGAG	-0.218
AAGCACCT	0.106
GCTGGACA	-0.0923
TAGTGGAA	0.42
AAAGCCTC	-0.0619
AGAAAAAC	0.134
CGCGTCTC	0.301
CACGCCCA	-0.107
CCCTATAA	0.141
CAACCAAG	0.0892
TACTTCCA	0.121
GGAAACCC	0.106
TGAAACCA	0.106
AGTGGACG	0.315
AGAAGCCT	0.273
AGGCGCCG	0.354
CGTTCCAA	0.03
AGGGCAGG	-0.173
AATAGAGA	-0.0168
ACAGGAAT	0.307
AACCAGAT	0.228
CGAACCTA	-0.117

Sequence	PBM E-score
ATTCCTGA	0.299
AGCGTCCA	0.437
GCGGAAAC	-0.0701
ACTGCCAC	0.101
AGTCTGTA	-0.152
CTGGGTGC	0.244
CGACGCAC	-0.0398
TCAGCCAA	-0.102
GCGGCGGA	0.0513
GGGGGCGA	-0.0875
CGGGAACG	-0.0928
CCACAAAG	0.16
AGGAATAC	0.0815
AGAAAGGA	-0.143
GATCACCA	-0.0057
CGCAGCGC	0.15
ACCAGATA	0.0838
ACGGACGC	0.14
GCGGCACC	0.324
AGCATCCA	0.457
ATACGCAT	0.23
AGTGGAAG	0.442
AGCGCCCC	0.153
ATTCCACA	0.247
CCTGCCAC	0.0404
TGCGTCCA	0.0639

Sequence	PBM E-score
TCCCACGA	0.244
GAAGCTTC	0.339
CGCACCCC	0.0174
ACCAACCA	0.0293
CTAGCACC	0.31
GACTTCAA	-0.0566
CGATCAAG	-0.0812
GCCACAAA	0.0996
ACGCAGCT	0.308
CGGGAAGC	0.317
GGCAAACA	-0.14
ACTCTTCA	-0.15
ATAGAAGG	0.0701
GAGGCTGC	0.253
GAAGCTTA	0.136
TCAAAACA	0.0365
ACGGAGCT	-0.175
GTGGAAGA	0.172
AGTAGAAG	0.327
CGTGGATC	0.00349
AGTCAGCG	0.0668
AGGTGCCC	0.395
TACCGTAA	0.0593
ACGGCTCG	-0.105
CTGATGGC	-0.068
TCTAGGAA	0.105

Sequence	PBM E-score
TATAAGGA	0.124
GGAGCCAA	0.33
CATACTTA	0.0988
GCGGTTCC	0.314
AGTTGGCG	0.0665
TATTAAAA	0.243
GCTTCTAA	0.116
GAATTTCC	0.082
GGAGTCCA	0.344
AGGCGCTC	-0.0859
CAGGCCAG	-0.207
AAGAAGCT	0.386
CCGCATCG	-0.0819
AGGACGCC	0.453
AAGGATGT	0.0399
ACTGCCAT	0.0395
CATCTTGG	-0.102
AGTGTCAG	-0.142
GGCTACTA	0.219
TGAAGCCA	-0.0656
